Results as given in PubChem BioAssay (Tox21).
Inconclusive results are not listed. The source made the active and inactive calls. Unless noted, calls follow the shape of the dose curve; as a rule, active = well fitted curve in the direction sought with a large enough effect in the repeat runs; inconclusive = weak or mixed curves; inactive = no such curve, though single readings can be large; an effect the other way counts as inactive or inconclusive.

How the values were obtained:
[1] = qHTS assay to identify small molecule antagonists of the glucocorticoid receptor (GR) signaling pathway - cell viability counter screen (AID 720693); also: nearly all actives have a fitted effect of over 55% in size
[2] = qHTS assay for identifying genotoxic compounds that show differential cytotoxicity against isogenic chicken DT40 cell lines with known DNA damage response pathways - Rev3 mutant cell line (AID 743014); also: nearly all actives have a fitted effect of over 55% in size; also: potency is read from the fitted curve at half-maximal effect
[3] = qHTS assay to identify small molecule antagonists of the androgen receptor (AR) signaling pathway - cell viability counter screen (AID 743033; also: nearly all actives have a fitted effect of over 45% in size)
[4] = qHTS assay to identify small molecule antagonists of the androgen receptor (AR) signaling pathway using the MDA cell line - cell viability counter screen (AID 743041; also: nearly all actives have a fitted effect of over 45% in size)
Outline: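 Viability counter screen run alongside the AR antagonist reporter: cells seeded 5 h before compound, R1881 added, 16 h incubation at 37C without CO2, fluorescent CellTiter-Fluor signal quantified.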

[5] = qHTS assay to identify small molecule antagonists of the thyroid receptor (TR) signaling pathway - cell viability counter screen (AID 743064); also: nearly all actives have a fitted effect of over 50% in size; also: potency is read from the fitted curve at half-maximal effect
Outline: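 Fluorescence from CellTiter-Fluor, added after 23.5 h exposure at 37 °C, reported viability of GH3.TRE-Luc cells co-treated with compound and 1 nM T3. Measured in the same wells as the luciferase TR readout.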

[6] = qHTS assay to identify small molecule antagonists of the thyroid receptor (TR) signaling pathway (AID 743065); also: nearly all actives have a fitted effect of over 55% in size; also: potency is read from the fitted curve at half-maximal effect; as to activity, negative = inhibition: series mostly up to about 70 µM
Outline: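 GH3.TRE-Luc rat pituitary cells carrying two TR response elements driving luciferase were plated for 4 h, given compound plus 1 nM T3 (final), and incubated 23.5 h at 37 C. ONE-Glo luminescence measured reporter inhibition; CellTiter-Fluor fluorescence tracked cytotoxicity.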

[7] = system: thyroid hormone receptor (rat, GH3 cells); assay: qHTS assay to identify small molecule agonists of the thyroid receptor (TR) signaling pathway (AID 743066; calls by dose curve)
[8] = qHTS assay to identify small molecule antagonists of the estrogen receptor alpha (ER-alpha) signaling pathway - cell viability counter screen (AID 743074; calls by dose curve;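 also: HEK293 cells carrying ER-alpha-UAS-bla reporter stimulated with 17beta-estradiol; nearly all actives have a fitted effect of over 45% in size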)
[9] = target: Estrogen receptor (Homo sapiens) (UniProt P03372); assay: qHTS assay to identify small molecule agonists of the estrogen receptor alpha (ER-alpha) signaling pathway (AID 743075; calls by dose curve;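 also: HEK293 GripTite cells with ER-alpha and UAS-driven beta-lactamase reporter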)
[10] = target: Estrogen receptor (Homo sapiens) (UniProt P03372); assay: qHTS assay to identify small molecule agonists of the estrogen receptor alpha (ER-alpha) signaling pathway using the BG1 cell line (AID 743079); also: nearly all actives have a fitted effect of over 20% in size; also: potency is read from the fitted curve at half-maximal effect
[11] = qHTS assay to identify small molecule antagonists of the estrogen receptor alpha (ER-alpha) signaling pathway using the BG1 cell line - cell viability counter screen (AID 743081);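 also: compound given together with 17beta-estradiol as the ER stimulus; series mostly up to about 70 µM; nearly all actives have a fitted effect of over 45% in size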
Aromatase (Homo sapiens) = Aromatase (Homo sapiens) (UniProt P11511); assay: qHTS assay to identify aromatase inhibitors (AID 743083); also: series mostly up to about 70 µM; nearly all actives have a fitted effect of over 55% in size
[12] = qHTS assay for identifying genotoxic compounds that show differential cytotoxicity against isogenic chicken DT40 cell lines with known DNA damage response pathways - wild type cell line (AID 743012); also: nearly all actives have a fitted effect of over 60% in size; also: potency is read from the fitted curve at half-maximal effect
Outline: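 Wild type DT40, 300 cells/well, ~0.5 h settle at 37 C/5% CO2; compounds in DMSO added by pintool; 40 h at 37 C/5% CO2; CellTiter-Glo, 30 min RT; luminescence.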

[13] = qHTS assay for identifying genotoxic compounds that show differential cytotoxicity against isogenic chicken DT40 cell lines with known DNA damage response pathways - Rad54/Ku70 mutant cell line (AID 743015); also: nearly all actives have a fitted effect of over 60% in size; also: potency is read from the fitted curve at half-maximal effect
[14] = target: Estrogen receptor (Homo sapiens) (UniProt P03372); assay: qHTS assay to identify small molecule antagonists of the estrogen receptor alpha (ER-alpha) signaling pathway (AID 743069; active = well fitted curve in the direction sought with a large enough effect in the signal ratio in the repeat runs, not every such curve was filed as active; the % refers to the signal ratio)
Outline: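 Estradiol-stimulated ER-alpha-UAS-bla HEK293 cells, 18 hr compound exposure at 37C. LiveBLAzer B/G substrate, 2 hr RT, fluorescence read.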

[15] = qHTS assay to identify small molecule antagonists of the estrogen receptor alpha (ER-alpha) signaling pathway using the BG1 cell line (AID 743080; calls by dose curve;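 also: BG1 cells stimulated with 17beta-estradiol alongside compound; series mostly up to about 70 µM; nearly all actives have a fitted effect of over 25% in size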)
Outline: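 Seeding, 24 h rest, compound transfer from DMSO, 17beta-estradiol addition, 21.5 h incubation, CellTiter-Fluor (30 min, 37 C), then ONE-Glo (30 min, room temperature): this sequence was run on BG1-Luc-4E2 reporter cells.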

[16] = target: Androgen receptor (Homo sapiens) (UniProt P10275); assay: qHTS assay to identify small molecule agonists of the androgen receptor (AR) signaling pathway using the MDA cell line (AID 743040; also: nearly all actives have a fitted effect of over 20% in size; also: potency is read from the fitted curve at half-maximal effect)
Outline: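 Luminescence from ONE-Glo, read after 30 min at room temperature, reflects MMTV-driven luciferase in MDA-kb2 cells (AR- and GR-responsive). Treatment lasted 16 h at 37C, 0% CO2.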

[17] = target: Androgen receptor (Homo sapiens) (UniProt P10275); assay: qHTS assay to identify small molecule antagonists of the androgen receptor (AR) signaling pathway using the MDA cell line (AID 743042; also: nearly all actives have a fitted effect of over 55% in size)
Outline: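 MDA-kb2 cells (human breast carcinoma, stably carrying an MMTV-luciferase reporter responsive to AR and GR) were plated at 3,000 cells/well and preincubated 5 hr at 37C, then given compound plus R1881 agonist for 16 h. ONE-Glo luminescence was read.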

[18] = target: Androgen receptor (Homo sapiens) (UniProt P10275); assay: qHTS assay to identify small molecule antagonists of the androgen receptor (AR) signaling pathway (AID 743035; active = well fitted inhibition curve with a large enough effect in the signal ratio in the repeat runs, not every such curve was filed as active; the % refers to the signal ratio)
Outline: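 Fluorescence from a beta-lactamase FRET substrate (LiveBLAzer B/G, 2 h, room temperature) measured inhibition of R1881-stimulated signaling in GeneBLAzer AR-UAS-bla HEK293 cells exposed to compound for 16 h at 37C.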

[19] = target: Androgen receptor (Homo sapiens) (UniProt P10275); assay: qHTS assay to identify small molecule agonists of the androgen receptor (AR) signaling pathway (AID 743036; active = well fitted activation curve with a large enough effect in the signal ratio in the repeat runs, with a control signal flat, not every such curve was filed as active; the % refers to the signal ratio)
Outline: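 Fluorescence from a beta-lactamase FRET substrate served as read-out in AR-UAS-bla GripTite HEK293 cells. Cells were treated with DMSO-dissolved compounds for 16 h at 37C, then with LiveBLAzer B/G substrate for 2 h at room temperature.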
% is scaled to controls: 0 for no effect and ±100 for the full control effect.

Androgen receptor (Homo sapiens), sequence (P10275 whole entry, looked up): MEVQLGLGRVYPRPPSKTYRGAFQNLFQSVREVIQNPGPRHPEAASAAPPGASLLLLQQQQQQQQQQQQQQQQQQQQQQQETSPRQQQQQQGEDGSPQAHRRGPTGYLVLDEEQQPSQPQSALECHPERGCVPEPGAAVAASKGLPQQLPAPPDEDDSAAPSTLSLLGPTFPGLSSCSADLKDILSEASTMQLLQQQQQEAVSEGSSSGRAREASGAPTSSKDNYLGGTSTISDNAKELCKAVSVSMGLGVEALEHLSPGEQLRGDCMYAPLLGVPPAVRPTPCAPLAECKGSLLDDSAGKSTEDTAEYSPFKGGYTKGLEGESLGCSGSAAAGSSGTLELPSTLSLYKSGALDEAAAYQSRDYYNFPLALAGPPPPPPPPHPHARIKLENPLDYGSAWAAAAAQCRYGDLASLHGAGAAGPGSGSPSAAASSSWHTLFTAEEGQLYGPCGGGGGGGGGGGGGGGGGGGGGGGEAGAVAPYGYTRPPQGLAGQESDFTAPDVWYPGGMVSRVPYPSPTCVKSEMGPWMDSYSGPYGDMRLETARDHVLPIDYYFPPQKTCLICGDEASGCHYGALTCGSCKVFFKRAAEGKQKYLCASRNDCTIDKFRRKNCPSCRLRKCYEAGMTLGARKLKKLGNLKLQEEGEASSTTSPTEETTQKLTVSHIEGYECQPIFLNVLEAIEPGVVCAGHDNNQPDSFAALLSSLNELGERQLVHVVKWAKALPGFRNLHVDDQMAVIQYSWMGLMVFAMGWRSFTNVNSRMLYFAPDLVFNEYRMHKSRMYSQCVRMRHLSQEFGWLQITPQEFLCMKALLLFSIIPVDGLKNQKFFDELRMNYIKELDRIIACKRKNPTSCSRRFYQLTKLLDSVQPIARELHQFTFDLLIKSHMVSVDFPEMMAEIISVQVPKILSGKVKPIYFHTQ
Estrogen receptor (Homo sapiens), sequence (P03372 whole entry, looked up): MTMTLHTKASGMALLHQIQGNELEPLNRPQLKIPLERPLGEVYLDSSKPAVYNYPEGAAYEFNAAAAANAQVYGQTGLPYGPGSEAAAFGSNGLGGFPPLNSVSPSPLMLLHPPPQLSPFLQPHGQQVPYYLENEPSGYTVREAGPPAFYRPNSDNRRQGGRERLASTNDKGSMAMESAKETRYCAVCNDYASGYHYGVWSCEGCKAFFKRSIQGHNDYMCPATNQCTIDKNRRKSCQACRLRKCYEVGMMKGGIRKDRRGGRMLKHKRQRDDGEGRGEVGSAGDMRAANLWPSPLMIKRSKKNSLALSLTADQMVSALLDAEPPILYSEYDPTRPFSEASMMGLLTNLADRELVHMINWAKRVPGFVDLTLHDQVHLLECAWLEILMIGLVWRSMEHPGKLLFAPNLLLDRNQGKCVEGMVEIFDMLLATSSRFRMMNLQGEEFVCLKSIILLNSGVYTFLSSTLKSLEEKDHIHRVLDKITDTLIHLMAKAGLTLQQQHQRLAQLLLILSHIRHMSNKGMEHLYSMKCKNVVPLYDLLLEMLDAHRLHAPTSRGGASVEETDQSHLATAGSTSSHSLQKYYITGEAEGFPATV
Aromatase (Homo sapiens), sequence (P11511 whole entry, looked up): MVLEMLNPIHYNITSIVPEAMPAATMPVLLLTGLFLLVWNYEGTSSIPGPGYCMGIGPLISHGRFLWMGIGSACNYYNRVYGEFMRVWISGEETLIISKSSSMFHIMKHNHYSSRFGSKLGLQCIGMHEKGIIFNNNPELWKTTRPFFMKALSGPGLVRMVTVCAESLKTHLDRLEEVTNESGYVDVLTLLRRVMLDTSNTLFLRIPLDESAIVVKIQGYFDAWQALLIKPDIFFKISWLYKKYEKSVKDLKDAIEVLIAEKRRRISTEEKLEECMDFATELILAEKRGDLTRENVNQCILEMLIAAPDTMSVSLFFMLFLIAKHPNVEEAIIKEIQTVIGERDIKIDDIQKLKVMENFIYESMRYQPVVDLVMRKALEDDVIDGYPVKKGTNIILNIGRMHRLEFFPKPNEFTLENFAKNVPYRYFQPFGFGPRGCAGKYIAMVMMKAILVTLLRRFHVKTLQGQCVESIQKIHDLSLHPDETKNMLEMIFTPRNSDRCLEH

CCC(=O)O[C@]1(C(=O)SCF)[C@H](C)C[C@H]2[C@@H]3C[C@H](F)C4=CC(=O)C=C[C@]4(C)[C@@]3(F)[C@@H](O)C[C@@]21C
inactive: outcome [1] | Potency [2] | outcome [3] | Potency [4] | Potency [5] | Potency [6] | outcome [7] | Potency [8] | outcome [9] | Potency [10] | Potency [11] | Potency (Aromatase (Homo sapiens))

OCC(CBr)(CBr)CBr
inactive: Potency [12] | Potency [2] | Potency [13] | outcome [3] | Potency [4] | Potency [5] | Potency [6] | outcome [7] | Potency [14] | Potency [8] | outcome [9] | Potency [10] | outcome [15] | Potency [11]

Oc1ccccc1C=NCc1ccccc1
inactive: outcome [1] | Potency [2] | outcome [3] | Potency [4] | Potency [5] | outcome [7] | Potency [8] | Potency [11] | Potency (Aromatase (Homo sapiens))

Cc1ccc(C(C)C)cc1O
inactive: Potency [12] | Potency [2] | Potency [13] | outcome [3] | Potency [4] | Potency [5] | Potency [6] | outcome [7] | Potency [8] | Potency [11] | Potency (Aromatase (Homo sapiens))

CCCCc1ccc2nc(NC(=O)OC)[nH]c2c1
inactive: outcome [3] | Potency [4] | outcome [17] | Potency [11] | Potency (Aromatase (Homo sapiens))
active: Potency [12] 0.0569 µM | Potency [2] 0.0804 µM | Potency [13] 0.114 µM | Potency [16] 5.07 µM | Potency [5] 0.114 µM | Potency [10] 2.27 µM

CN1CCN(c2c(F)cc3c(=O)c(C(=O)O)cn(CCF)c3c2F)CC1
inactive: outcome [1] | outcome [3] | Potency [4] | Potency [5] | Potency [6] | outcome [7] | Potency [14] | Potency [8] | outcome [9] | outcome [15] | Potency (Aromatase (Homo sapiens))

CC(C)(C)c1ccc(OC(=O)c2ccccc2O)cc1
active: Potency [10] 27.3 µM
inactive: outcome [1] | Potency [13] | outcome [3] | Potency [4] | outcome [7] | Potency [14] | Potency [8] | outcome [9] | Potency [11] | Potency (Aromatase (Homo sapiens))

NC(Cc1ccc(F)cc1)C(=O)O (stereo unspecified)
active: Potency [13] 1.87 µM | Potency [5] 2.64 µM
inactive: viability change, negative = cytotoxic [1] -1.1% [at 7.04 µM] | activity change, negative = cytotoxicity [3] -0.148% [at 7.04 µM] | viability change, negative = cytotoxic [4] -1.4% [at 8.47 µM] | activation [7] -5.43% [at 8.08 µM] | activity, negative = cytotoxicity [8] -20% [at 6.72 µM] | activity change, negative = cytotoxicity [11] -2.97% [at 8.47 µM] | activity, negative = inhibition (Aromatase (Homo sapiens)) -6.6% [at 8.47 µM]

O=C1N(c2ccccc2)c2ccccc2C1(Cc1ccncc1)Cc1ccncc1
inactive: outcome [1] | Potency [13] | outcome [3] | Potency [4] | Potency [5] | Potency [6] | outcome [7] | Potency [14] | outcome [9] | Potency [10] | outcome [15] | Potency [11] | Potency (Aromatase (Homo sapiens))

COc1ccc(Nc2ccc(OC)cc2)cc1
inactive: outcome [1] | outcome [3] | Potency [4] | Potency [5] | Potency [6] | outcome [7] | Potency [14] | Potency [8] | outcome [9] | Potency [11] | Potency (Aromatase (Homo sapiens))
active: Potency [10] 3.93 µM

C=CCCCCCCCCO
inactive: Potency [12] | Potency [2] | Potency [13] | outcome [3] | Potency [4] | Potency [5] | Potency [6] | outcome [7] | Potency [14] | Potency [8] | outcome [9] | Potency [10] | outcome [15] | Potency [11] | Potency (Aromatase (Homo sapiens))

ICCc1ccccc1
inactive: outcome [1] | outcome [3] | Potency [4] | Potency [5] | outcome [7] | Potency [14] | Potency [8] | Potency [10] | outcome [15] | Potency [11] | Potency (Aromatase (Homo sapiens))

CCN[C@H]1CN(CCCOC)S(=O)(=O)c2sc(S(N)(=O)=O)cc21
inactive: Potency [12] | Potency [2] | Potency [13] | outcome [3] | Potency [4] | Potency [5] | Potency [6] | outcome [7] | Potency [14] | Potency [8] | outcome [9] | Potency [10] | outcome [15] | Potency [11] | Potency (Aromatase (Homo sapiens))

COc1cc2c(cc1N)oc1ccccc12
active: Potency [13] 62.4 µM
inactive: outcome [1] | outcome [3] | Potency [4] | Potency [5] | Potency [6] | outcome [7] | Potency [8] | Potency [11] | Potency (Aromatase (Homo sapiens))

OCc1c2ccccc2cc2ccccc12
active: Potency [10] 54.6 µM
inactive: outcome [1] | outcome [3] | Potency [4] | Potency [5] | Potency [8] | outcome [9] | Potency [11] | Potency (Aromatase (Homo sapiens))

O=C(O)[C@@H](O)[C@H](O)[C@H](O)[C@@H](O)C(=O)O
inactive: Potency [12] | Potency [2] | Potency [13] | outcome [3] | Potency [4] | Potency [5] | Potency [6] | outcome [7] | Potency [8] | Potency [11] | Potency (Aromatase (Homo sapiens))

CC(C)(C)c1cccc(O)c1
inactive: outcome [1] | outcome [3] | Potency [18] | outcome [19] | Potency [16] | Potency [4] | outcome [17] | Potency [5] | Potency [6] | outcome [7] | Potency [14] | Potency [8] | outcome [9] | Potency [10] | outcome [15] | Potency [11] | Potency (Aromatase (Homo sapiens))
active: Potency [2] 61.1 µM

Cc1cc2c(s1)Nc1ccccc1N=C2N1CCN(C)CC1
inactive: outcome [1] | outcome [3] | Potency [4] | outcome [7] | Potency [14] | Potency [8] | outcome [9] | Potency [10] | outcome [15] | Potency [11] | Potency (Aromatase (Homo sapiens))
active: Potency [5] 13.3 µM

COC(=O)N[C@H](C(=O)N[C@@H](Cc1ccccc1)[C@@H](O)CN(Cc1ccc(-c2ccccn2)cc1)NC(=O)[C@@H](NC(=O)OC)C(C)(C)C)C(C)(C)C
inactive: outcome [1] | outcome [3] | Potency [4] | Potency [5] | outcome [7] | Potency [14] | outcome [9] | Potency [11] | Potency (Aromatase (Homo sapiens))

COc1cc(C)ccc1C(C)C
inactive: outcome [1] | Potency [2] | outcome [3] | Potency [4] | Potency [5] | outcome [7] | Potency [14] | Potency [8] | outcome [9] | Potency [10] | outcome [15] | Potency (Aromatase (Homo sapiens))

CCOc1ccc(NS(=O)(=O)c2ccc(N)cc2)nn1
inactive: Potency [12] | Potency [2] | Potency [13] | outcome [3] | Potency [4] | Potency [5] | Potency [6] | outcome [7]

O=Cc1ccc(F)c(Br)c1
inactive: Potency [12] | Potency [2] | outcome [3] | Potency [4] | Potency [5] | Potency [6] | outcome [7] | Potency [14] | Potency [8] | outcome [9] | Potency [10] | outcome [15] | Potency [11] | Potency (Aromatase (Homo sapiens))

Cc1ccc([N+](=O)[O-])c(N)c1
inactive: Potency [2] | Potency [13] | outcome [3] | Potency [4] | Potency [5] | Potency [6] | outcome [7] | Potency [8] | Potency [11] | Potency (Aromatase (Homo sapiens))

CC(C)C(=O)OCC(C)(C)C(O)C(C)C (stereo unspecified)
inactive: Potency [12] | Potency [2] | Potency [13] | outcome [3] | Potency [4] | Potency [6] | outcome [7] | Potency [8] | outcome [9] | Potency [10] | outcome [15] | Potency [11] | Potency (Aromatase (Homo sapiens))

CN(CCCN1c2ccccc2CCc2ccccc21)CC(=O)c1ccc(Cl)cc1
inactive: Potency [14] | Potency [8] | outcome [9] | Potency [10] | outcome [15] | Potency [11] | Potency (Aromatase (Homo sapiens))
active: Potency [12] 9.44 µM | Potency [2] 13.3 µM | Potency [13] 13.3 µM | Potency [5] 11.9 µM | Potency [6] 26.6 µM

CCC(=O)c1ccc2c(c1)N(CCCN(C)C)c1ccccc1S2
inactive: outcome [19] | Potency [16] | Potency [8]
active: Potency [2] 8.41 µM | Potency [13] 7.5 µM | Potency [5] 7.5 µM | Potency [6] 7.5 µM

CCCCCCCCCCCCCCCCOP(=O)([O-])OCC[N+](C)(C)C
inactive: Potency [12] | Potency [2] | Potency [13] | Potency [4] | Potency [8] | Potency [11] | Potency (Aromatase (Homo sapiens))
